“And” between values parts separate entries of the source, which are not always exact repeats. Identical values can stand only once. A number with no mark means an inactive call. Records with an inconclusive call do not appear. The source made the active and inactive calls. Unless noted, the call rests on the fitted dose curve; in most records, active means well fitted curve in the direction sought with a large enough effect; inconclusive means small, poorly fitted or top-dose-only effect, or another doubt; inactive means no such curve, though single readings can be large; an effect the other way counts as inactive or inconclusive.

Experiment [1] is described as follows: Cell Viability - Jurkat (AID 426;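 active means dose-dependent loss of cell ATP signal giving a full or clear fitted curve, ranked by lower potency value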;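 further: potency means the concentration at half of the fitted maximal effect; cells exposed to compound for 40 hours at 37 °C before ATP read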). Particulars: qHTS. A digest of the protocol: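 Luminescent ATP read-out (CellTiter-Glo, 20 min at room temperature) after 40 hr compound exposure at 37 °C of Jurkat E6-1 cells, 5000/well. Decreased ATP taken as cytotoxicity; AC50 from standard Hill equation.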
On the technique in general: qHTS replaces the single test concentration by a dilution series.

Experiment [2] is described as follows: Cell Viability - NIH 3T3 (AID 541).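 Further: cells exposed to compound for 40 hours; plate controls were DMSO alone for no effect and tamoxifen positive control for full effect; nearly all actives have a fitted effect of over 25% in size.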 The note with it: NIH 3T3 cell viability, qHTS; activity change, negative = cytotoxicity: at 92.2 µM (top of the series). A digest of the protocol:
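qHTS format; 40 hr compound exposure, 37 °C; CellTiter-Glo luminescence (cellular ATP) read-out after 20 min at RT. Decrease in ATP = cytotoxicity; AC50 from standard Hill fit.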

The nature of experiment [3]: Cellular Toxicity (caspase-3) SHSY5Y (AID 657).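 Further: cells exposed to compound for 16 hours at 37 °C.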 Particulars: SH-SY5Y caspase-3 activation; series mostly up to 91.7 µM. A digest of the protocol: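 qHTS, SH-SY5Y, 1500 cells/well, 5 h pre-incubation 37 °C; compound 16 h 37 °C; Caspase-Glo 3/7 1 h RT; luminescence. Norm.: DMSO = 0, 10 uM staurosporine = 100%. Hill fit → AC50.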
Experiment [4] is described as follows: Cellular Toxicity (caspase-3) BJ (AID 658).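 Further: cells exposed to compound for 16 hours.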 The note with it: BJ fibroblasts, luminescence; Potency: caspase-3 activation; series mostly up to 91.7 µM. A digest of the protocol: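 qHTS, BJ fibroblasts, 1000 cells/well; 5 hr preincubation, 16 hr compound, 37 °C; Caspase-Glo 3/7 reagent, 1 hr RT; luminescence. DMSO = 0%, 10 uM staurosporine = 100%. Hill-equation AC50.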

Experiment [5] in a line: Cellular Toxicity (caspase-3) H-4-II-E (AID 663).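 Further: cells exposed to compound for 16 hr before readout.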 Particulars: H-4-II-E rat hepatoma; Potency: caspase-3 activation; series mostly up to 92.2 µM. A digest of the protocol: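 H-4-II-E rat hepatoma, 1500 cells/well, 5 hr settle at 37 °C; compound 16 hr, 37 °C, complete medium; Caspase-Glo 3/7, 20 min RT; luminescence. DMSO = 0%, 100 uM tamoxifen = 100%; Hill-equation AC50.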

The target of experiment [6] is Cytochrome P450 3A4 (Homo sapiens) (UniProt P08684). Briefly: qHTS Assay for Inhibitors and Substrates of Cytochrome P450 3A4 (AID 884). Further: on the % scale 0 is the no-effect control and ±100 the full control effect; nearly all actives have a fitted effect of over 50% in size. The note with it: recombinant CYP3A4, Luciferin-PPXE luminescence; series mostly up to 57.1 µM. Summed up:
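Luminescent readout of luciferin produced by CYP3A4 (20 nM) dealkylation of Luciferin-PPXE, 25 uM (its KM). NADPH-driven reaction ran 60 min at RT after 10 min compound preincubation; data scaled to 57 uM ketoconazole as 100% inhibition.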

The target of experiment [7] is Estrogen receptor (Homo sapiens) (UniProt P03372). Briefly: qHTS assay for small molecule antagonists of estrogen receptor alpha signaling (AID 588513; active means well fitted curve in the direction sought with a large enough effect in the signal ratio, with a control signal flat, not every such curve was filed as active; the % refers to the signal ratio; further: on the % scale 0 is the no-effect control and ±100 the full control effect). The note with it: ER-alpha-UAS-bla HEK293, beta-lactamase ratio, antagonist mode; series mostly up to 76.9 µM. A digest of the protocol: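 Fluorescence from CCF4 substrate after 2 h at room temperature gave reporter activity; cells had been exposed to compound and 0.5nM 17-beta-estradiol for 18 h at 37 C. Hill-equation fitting yielded IC50 and maximal response.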

Experiment [8] shares this target. Description: qHTS assay for small molecule agonists of estrogen receptor alpha signaling (AID 588514; calls by dose curve;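 further: 0% = vehicle only and 100% = reference agonist; nearly all actives have a fitted effect of over 70% in size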). The note with it: ER-alpha-UAS-bla HEK293, beta-lactamase ratio, 18 h; series mostly up to 76.8 µM. A digest of the protocol: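 Read-out: CCF4 fluorescence from a beta-lactamase reporter in ER-alpha-UAS-bla HEK 293 cells after 18 hrs of compound exposure at 37 C. Normalized to 20 nM 17-beta-estradiol (100%) and DMSO (0%).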

For experiment [9], the target named is Peroxisome proliferator-activated receptor delta (Homo sapiens) (UniProt Q03181). Briefly: qHTS assay for small molecule antagonists of peroxisome proliferator-activated receptor delta signaling (AID 588535; active means well fitted inhibition curve with a large enough effect in the signal ratio, with a control signal flat, not every such curve was filed as active; the % refers to the signal ratio). Particulars: HEK293T PPARd-UAS-bla, beta-lactamase FRET ratio, 18 h; series mostly up to 76.7 µM. Summed up: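 Beta-lactamase reporter read-out (405 nm excitation, 460/530 nm emission) after CCF4 loading for 2 hrs at RT. HEK293T PPAR-delta-UAS-bla cells, 2% charcoal/dextran FBS, compounds for 18 hrs at 37 C. Hill fit gave IC50 and efficacy.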

Experiment [10] deals with Peroxisome proliferator-activated receptor gamma (Homo sapiens) (UniProt P37231). Briefly: qHTS assay for small molecule agonists of peroxisome proliferator-activated receptor gamma signaling (AID 588536; active means well fitted curve in the direction sought with a large enough effect in the signal ratio, with a control signal flat, not every such curve was filed as active; the % refers to the signal ratio). The note with it: HEK293 PPARg-UAS-bla, beta-lactamase ratio, 16 h, percent of rosiglitazone response, DMSO as zero; series mostly up to 76.7 µM. A digest of the protocol: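 Using GeneBLAzer HEK293 cells, response was quantified by CCF4 fluorescence and normalized between basal DMSO (0%) and rosiglitazone 2 uM (100%); curves yielded half-maximal stimulation concentration and efficacy.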

Experiment [11] in a line: qHTS assay for small molecule agonists of the antioxidant response element (ARE) signaling pathway (AID 651741; active means well fitted activation curve with a large enough effect in the signal ratio; the % refers to the signal ratio; further: potency means the concentration at half of the fitted maximal effect; on activation: % of control where 0% means no effect). The note with it: HepG2 ARE-bla reporter, beta-lactamase FRET ratio, 16 h; series mostly up to 96 µM. Summed up: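 HepG2 ARE-bla reporter cells, 2,000/well; 5 h settle at 37 C/5% CO2; compound pin transfer (23 nL, DMSO); 16 h at 37 C; LiveBLAzer B/G FRET substrate, 2 h RT; fluorescence intensity read.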

In experiment [12] the target is Tumor necrosis factor (Homo sapiens) (UniProt P01375). Briefly: qHTS assay to identify small molecules that stimulate Tumor Necrosis Factor-alpha (TNF-alpha) secretion (AID 651757; active means well fitted curve in the direction sought with a large enough effect in the signal ratio; the % refers to the signal ratio; further: 0% is about no effect). The note with it: Human cells, HTRF 665/615 ratio; series mostly up to 92.2 µM. A digest of the protocol: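 THP-1 cells, 3000/well; compound 17 hrs, 37 C; add cryptate/XL665 anti-TNF-alpha antibody pair; 3 hr RT; TR-FRET (HTRF) read of secreted TNF-alpha. Quantitative HTS format.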

The target in experiment [13] is Nuclear receptor ROR-gamma (Homo sapiens) (UniProt P51449). Description: qHTS assay for small molecule antagonists of the retinoid-related orphan receptor gamma (ROR-gamma) signaling pathway (AID 651802). Further: nearly all actives have a fitted effect of over 60% in size. Further: potency means the concentration at half of the fitted maximal effect. The note with it: ROR-gamma antagonist cell reporter assay; series mostly up to 92.2 µM. A digest of the protocol:
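Luciferase read-out: ONE-Glo luminescence after 30 min at room temperature, following 16hr doxycycline induction at 37C, 5% CO2 of CHO cells with TET-inducible ROR and RORE-LUC reporter; decreased luminescence = reduced reporter activity.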

Experiment [14] is described as follows: qHTS assay for small molecule antagonists of the retinoid-related orphan receptor gamma (ROR-gamma) signaling pathway - cell viability counter screen (AID 720652; active means well fitted curve in the direction sought with a large enough effect in the repeat runs; an effect the other way counts as inactive or inconclusive;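 further: CHO reporter cells with doxycycline-induced ROR-gamma expression; compound exposure lasted 16 hr before ATP read; on the % scale 0 is the no-effect control and ±100 the full control effect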). The note with it: RORgamma reporter cell line viability counter screen; series mostly up to 92.2 µM. A digest of the protocol: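 CHO RORE-LUC/TET-ROR line, 1,000 cells/well, 37 C 5% CO2 5 hr; cpd or DMSO + doxycycline induction, 16 hr. CellTiter-Glo, 30 min RT, luminescence = ATP content.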

Experiment [15] in a line: qHTS assay for small molecule activators of the human pregnane X receptor (PXR) signaling pathway (AID 720659; call rule not given here; further: 0% is about no effect). Particulars: DPX-2 HepG2 CYP3A4-luciferase, 24 h; series mostly up to 92.3 µM.
The target in experiment [16] is Vitamin D3 receptor (Homo sapiens) (UniProt P11473). Briefly: qHTS assay for small molecule antagonists of vitamin D receptor signaling (AID 588541; calls by dose curve;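 further: receptor activated by calcitriol during compound treatment; on the % scale 0 is the no-effect control and ±100 the full control effect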). The note with it: HEK293T VDR-UAS-bla, beta-lactamase ratio, antagonist mode; series mostly up to 76.7 µM. A digest of the protocol: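 VDR-UAS-bla HEK293T cells in 2% charcoal-stripped FBS were stimulated with 1-alpha,25-dihydroxyvitamin D3 (3 nM final) plus compound for 16 h at 37 C. The beta-lactamase CCF4 readout was normalized to 50 nM agonist and DMSO, and Hill fits gave IC50.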

Experiment [17] shares this target. Briefly: qHTS assay for small molecule agonists of vitamin D receptor signaling (AID 588543; calls by dose curve). Particulars: HEK293T VDR-UAS-bla, beta-lactamase ratio, 16 h; series mostly up to 76.8 µM. A digest of the protocol:
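Reporter cells (HEK293T, VDR-UAS-bla) were seeded in medium with 2% charcoal-stripped serum and incubated 5 h, then compounds in concentration series were added for 16 h at 37 °C. Stimulation was scaled between DMSO basal and 50 nM 1α,25-dihydroxyvitamin D3.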

The nature of experiment [18]: qHTS assay for small molecule activators of the p53 signaling pathway (AID 651743; active means well fitted activation curve with a large enough effect in the signal ratio, not every such curve was filed as active; the % refers to the signal ratio; further: % of control where 0% means no effect). The note with it: HCT-116 p53RE-bla, beta-lactamase FRET ratio, 16 h; activation: hits give high values. Summed up:
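Reporter: beta-lactamase driven by p53 response elements, stably integrated in HCT-116 cells. Cells seeded at 4,000/well, 5 h preincubation, compound (DMSO) 16 h at 37 C; B/G FRET substrate 2 h RT; fluorescence intensity read.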

Experiment [19] can be described thus: qHTS assay for small molecule activators of the nuclear factor-kappa B (NF-kB) signaling pathway (AID 651749; active means well fitted activation curve with a large enough effect in the signal ratio; the % refers to the signal ratio; further: % of control where 0% means no effect). Particulars: NF-kB-bla ME-180 cells, beta-lactamase FRET ratio, 16 h; hits give high values. Summed up: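 NF-kB-bla ME-180 cells, 2,000/well; 23 nL compound or DMSO pinned; 16 hr, 37C/5% CO2; beta-lactamase FRET read-out.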
Experiment [20] is described as follows: Cellular Toxicity (caspase-3) Mesangial (AID 660).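 Further: combined caspase 3 and 7 activity read by Caspase-Glo luminescence; cells exposed to compound for 16 h before the caspase read.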 The note with it: mesangial cells, normalized: DMSO 0%, 100 µM tamoxifen 100%; series mostly up to 91.7 µM. A digest of the protocol: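 Luminescent Caspase-Glo 3/7 readout (aminoluciferin substrate cleavage, 20 min RT) after 16 h compound exposure at 37 °C of normal human mesangial cells. Signal increase normalized between DMSO basal and 100 uM tamoxifen; Hill-equation AC50.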

Peroxisome proliferator-activated receptor gamma (Homo sapiens), sequence (P37231 whole entry, looked up): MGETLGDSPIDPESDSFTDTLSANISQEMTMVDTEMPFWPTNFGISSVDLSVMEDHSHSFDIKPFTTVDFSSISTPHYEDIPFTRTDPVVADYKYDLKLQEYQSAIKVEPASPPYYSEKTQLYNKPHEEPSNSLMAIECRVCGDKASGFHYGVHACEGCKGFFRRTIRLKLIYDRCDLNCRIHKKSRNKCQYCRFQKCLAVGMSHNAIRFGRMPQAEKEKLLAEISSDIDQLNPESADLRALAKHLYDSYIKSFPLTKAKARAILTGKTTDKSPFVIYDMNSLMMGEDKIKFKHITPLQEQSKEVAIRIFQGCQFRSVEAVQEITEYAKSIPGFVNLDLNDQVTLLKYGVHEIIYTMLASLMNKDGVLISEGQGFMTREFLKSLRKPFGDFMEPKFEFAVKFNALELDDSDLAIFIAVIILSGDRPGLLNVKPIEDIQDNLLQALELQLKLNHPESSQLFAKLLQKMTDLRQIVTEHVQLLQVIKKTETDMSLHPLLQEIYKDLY
Nuclear receptor ROR-gamma (Homo sapiens), sequence (P51449 whole entry, looked up): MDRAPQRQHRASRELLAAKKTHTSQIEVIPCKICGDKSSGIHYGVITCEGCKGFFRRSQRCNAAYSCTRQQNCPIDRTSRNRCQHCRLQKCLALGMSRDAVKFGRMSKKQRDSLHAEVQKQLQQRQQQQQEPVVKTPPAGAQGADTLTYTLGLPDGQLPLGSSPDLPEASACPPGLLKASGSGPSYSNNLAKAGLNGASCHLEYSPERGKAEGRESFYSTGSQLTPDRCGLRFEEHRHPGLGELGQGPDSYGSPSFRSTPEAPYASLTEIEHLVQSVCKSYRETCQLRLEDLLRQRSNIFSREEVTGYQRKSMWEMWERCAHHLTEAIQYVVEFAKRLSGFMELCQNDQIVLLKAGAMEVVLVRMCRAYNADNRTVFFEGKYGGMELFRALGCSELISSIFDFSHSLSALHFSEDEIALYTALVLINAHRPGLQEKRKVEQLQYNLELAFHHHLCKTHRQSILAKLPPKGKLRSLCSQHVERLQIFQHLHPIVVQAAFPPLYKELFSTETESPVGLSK
Vitamin D3 receptor (Homo sapiens), sequence (P11473 whole entry, looked up): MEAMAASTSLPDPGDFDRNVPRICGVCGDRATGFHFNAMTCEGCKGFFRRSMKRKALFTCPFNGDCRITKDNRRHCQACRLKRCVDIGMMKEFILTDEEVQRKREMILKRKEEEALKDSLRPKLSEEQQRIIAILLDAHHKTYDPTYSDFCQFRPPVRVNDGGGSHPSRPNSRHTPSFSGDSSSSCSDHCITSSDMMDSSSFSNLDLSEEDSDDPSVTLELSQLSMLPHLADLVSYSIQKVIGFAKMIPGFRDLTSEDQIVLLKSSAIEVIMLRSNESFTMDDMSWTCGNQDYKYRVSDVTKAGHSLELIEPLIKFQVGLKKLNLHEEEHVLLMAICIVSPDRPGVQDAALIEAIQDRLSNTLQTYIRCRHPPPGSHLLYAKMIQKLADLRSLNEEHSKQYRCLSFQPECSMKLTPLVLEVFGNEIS
Cytochrome P450 3A4 (Homo sapiens), sequence (P08684 whole entry, looked up): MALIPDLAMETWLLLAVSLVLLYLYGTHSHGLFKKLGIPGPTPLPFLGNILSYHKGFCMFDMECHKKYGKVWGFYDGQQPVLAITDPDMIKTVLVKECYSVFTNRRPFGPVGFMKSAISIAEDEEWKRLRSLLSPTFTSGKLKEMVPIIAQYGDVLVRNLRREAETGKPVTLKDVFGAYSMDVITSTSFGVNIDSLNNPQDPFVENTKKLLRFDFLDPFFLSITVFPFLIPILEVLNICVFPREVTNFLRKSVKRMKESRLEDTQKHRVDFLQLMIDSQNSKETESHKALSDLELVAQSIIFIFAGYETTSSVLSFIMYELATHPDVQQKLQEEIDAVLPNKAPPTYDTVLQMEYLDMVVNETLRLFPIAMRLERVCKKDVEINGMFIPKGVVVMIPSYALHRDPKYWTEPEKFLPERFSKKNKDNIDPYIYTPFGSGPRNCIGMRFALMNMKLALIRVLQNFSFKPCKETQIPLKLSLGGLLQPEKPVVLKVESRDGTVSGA
Estrogen receptor (Homo sapiens), sequence (P03372 whole entry, looked up): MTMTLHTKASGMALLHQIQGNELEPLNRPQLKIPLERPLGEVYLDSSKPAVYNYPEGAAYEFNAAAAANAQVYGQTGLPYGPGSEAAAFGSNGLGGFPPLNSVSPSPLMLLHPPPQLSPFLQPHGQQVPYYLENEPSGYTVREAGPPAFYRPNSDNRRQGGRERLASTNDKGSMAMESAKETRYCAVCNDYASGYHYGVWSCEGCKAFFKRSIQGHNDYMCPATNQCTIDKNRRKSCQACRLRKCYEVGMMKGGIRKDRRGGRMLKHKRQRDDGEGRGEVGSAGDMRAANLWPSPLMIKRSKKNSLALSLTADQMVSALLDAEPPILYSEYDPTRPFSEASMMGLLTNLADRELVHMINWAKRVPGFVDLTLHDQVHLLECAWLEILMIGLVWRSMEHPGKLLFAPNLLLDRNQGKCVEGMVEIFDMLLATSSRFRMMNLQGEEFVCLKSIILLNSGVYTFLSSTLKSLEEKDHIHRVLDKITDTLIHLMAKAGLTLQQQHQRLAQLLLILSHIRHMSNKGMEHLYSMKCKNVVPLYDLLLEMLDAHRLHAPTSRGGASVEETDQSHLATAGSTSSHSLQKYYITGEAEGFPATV
Tumor necrosis factor (Homo sapiens), sequence (P01375 whole entry, looked up): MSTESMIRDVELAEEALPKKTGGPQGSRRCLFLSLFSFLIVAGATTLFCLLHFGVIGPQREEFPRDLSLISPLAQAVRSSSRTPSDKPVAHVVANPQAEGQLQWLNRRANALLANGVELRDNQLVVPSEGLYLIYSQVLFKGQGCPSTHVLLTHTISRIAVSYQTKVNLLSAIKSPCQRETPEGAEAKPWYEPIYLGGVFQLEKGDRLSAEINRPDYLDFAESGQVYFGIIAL
Peroxisome proliferator-activated receptor delta (Homo sapiens), sequence (Q03181 whole entry, looked up): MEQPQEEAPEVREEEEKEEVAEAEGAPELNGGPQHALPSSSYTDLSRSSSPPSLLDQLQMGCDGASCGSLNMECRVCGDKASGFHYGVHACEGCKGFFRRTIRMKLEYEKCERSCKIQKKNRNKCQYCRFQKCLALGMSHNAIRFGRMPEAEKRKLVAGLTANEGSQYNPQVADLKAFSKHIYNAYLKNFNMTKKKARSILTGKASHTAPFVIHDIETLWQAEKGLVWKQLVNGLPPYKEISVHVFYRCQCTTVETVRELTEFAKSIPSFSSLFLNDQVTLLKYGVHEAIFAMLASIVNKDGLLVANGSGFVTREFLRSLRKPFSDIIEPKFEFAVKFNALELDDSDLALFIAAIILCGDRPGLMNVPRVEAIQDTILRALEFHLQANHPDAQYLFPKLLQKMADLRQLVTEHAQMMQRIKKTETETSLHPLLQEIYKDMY

On to `CCCCNCC`, for which the Potency in [1] is more than 92 µM. The activity change, negative = cytotoxicity in experiment [2] was -8.38%. For the same molecule, the Potency entry in [3], in experiment [4], in experiment [5], in experiment [6], in experiment [8] and in experiment [11] was “inactive” each time. Also, the Potency entry in [12], in experiment [13] and in [14] was “inactive” in each case. Further, the outcome in [7], in [9], in [10] and in experiment [15] was inactive.

`CC(=O)c1ccc(Cl)c(Cl)c1Cl`: in [1], the Potency was more than 92 µM. The activity change, negative = cytotoxicity in [2] is -14.4%. Also, the Potency entry in experiment [3], in experiment [5], in [6], in experiment [8], in experiment [16] and in experiment [17] was “inactive” each time. Moreover, the Potency entry in experiment [12] and in experiment [14] was “inactive” in each case. Moreover, the result in experiment [7], in experiment [10] and in experiment [15] was inactive. In addition, the activation in experiment [18] was -1.64%; in experiment [19], -0.287%.

Take `Nc1cc([N+](=O)[O-])ccc1O`: the Potency is more than 92 µM in [1]; 29.8 µM (active) and 12.2 µM (active) in experiment [11]; 23.7 µM (active) in experiment [13]. Besides, the result in experiment [20], in experiment [9], in experiment [10] and in [15] was inactive. The Potency result in experiment [5], in experiment [16], in [17] and in [14] was “inactive” in each case. Moreover, the activation in experiment [18] is -1.58% and -3.77%; in experiment [19], -0.245% and -0.938%.

As to `CCCCC(CC)COC(=O)COc1ccc(Cl)cc1Cl` (stereo not given), the Potency in [1] was more than 92 µM. In addition, in experiment [2], the activity change, negative = cytotoxicity was 0.559%. Besides, the Potency result in experiment [3], in [6], in [8], in experiment [16], in experiment [17] and in experiment [12] was “inactive” throughout. In addition, in experiment [14], the Potency result is “inactive”. Besides, the molecule was classed as inactive in [20], in [7], in experiment [10] and in experiment [15]. The activation in [18] was -1.29% and -1.26%.

As to `Oc1ccc2c(c1)OCO2`, the Potency in experiment [1] is more than 92 µM. Further, the Potency result in experiment [5], in experiment [8], in experiment [16], in [17], in experiment [11] and in experiment [12] was “inactive” throughout. In addition, the Potency entry in [13] and in experiment [14] was “inactive” throughout. For the same molecule, the outcome in [7] and in experiment [15] was inactive. Also, the activation in experiment [18] was 4.65%.

With `CCOC(=O)C1OC1c1ccccc1` (stereo not given), the Potency in experiment [1] was more than 92 µM. For the same molecule, the Potency entry in experiment [3], in experiment [4], in [5], in [6], in [16] and in experiment [17] was “inactive” in each case. Further, the Potency entry in experiment [12], in experiment [13] and in experiment [14] was “inactive” in each case. Moreover, the molecule was classed as inactive in experiment [20], in [9], in experiment [10] and in experiment [15]. The activation in [18] was 6.05%; in experiment [19], 0.437%.

Take `CCCCCCN`: the Potency in experiment [1] was more than 92 µM. For the same molecule, the activity change, negative = cytotoxicity in experiment [2] was -9.38%. The Potency result in experiment [3], in experiment [4], in [5], in experiment [6], in [8] and in experiment [16] was “inactive” in each case. Further, the Potency result in experiment [17], in experiment [12], in [13] and in experiment [14] was “inactive” in each case. The molecule was classed as inactive in experiment [20], in experiment [7] and in experiment [15]. For the same molecule, the activation is -1.84% in experiment [18] and -0.245% in [19].

In the case of `OC1CCCCC1`, the Potency in experiment [1] was more than 92 µM. Also, in [2], the activity change, negative = cytotoxicity was -12.6%. Besides, the Potency entry in experiment [3], in experiment [4], in experiment [6], in experiment [8], in [16] and in [17] was “inactive” in each case. Moreover, the Potency entry in experiment [11], in experiment [12], in experiment [13] and in experiment [14] was “inactive” throughout. The result in [20], in experiment [7], in [9], in [10] and in experiment [15] was inactive. Moreover, the activation in experiment [18] is -2.93%.

Values taken from PubChem BioAssay (NCATS).
